Data on eight compounds can be found in PubChem BioAssay (NCI).

This is part of a sample that, as a whole, favours compounds with a hit. Of some 83,000 tested, about 20% had one in any assay.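 96-well plates, one dose, 48 hours. Percent growth reported; active if below 10.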 Unmarked numbers belong to inactive results. The source made the active and inactive calls.

Test systems include NCI-H23 lung; NCI-H226 lung; NCI-H322M lung; HOP-62 NSCLC; NCI-H460 lung; NCI-H522 lung; A549/ATCC NSCLC; 786-0 renal; COLO 205 colon; DU-145 prostate; K-562 leukemia; MDA-MB-231 breast; RXF 393 renal; SF-268 CNS; SF-295 CNS; SF-539 CNS; UACC-257 melanoma; M14 melanoma; MALME-3M melanoma.
Assay in all cases: NCI-60 one-dose screen, 48 h (100 = growth as untreated, 0 = no growth, -100 = all killed)
Common to all, as to conditions: 10 µM unless noted

In the case of `COC(=O)C1(C)COP(=O)(NC23CC4CC(CC(C4)C2)C3)OC1` (centres undefined), the growth was 106% in the assay with NCI-H23 lung; 108% in the assay with NCI-H226 lung; 99% in the assay with NCI-H322M lung; 99% with HOP-62 NSCLC; 103% in the assay with NCI-H460 lung; 89.5% in the assay on NCI-H522 lung. Besides, the growth in the assay with A549/ATCC NSCLC was 99.7%; in the assay with 786-0 renal it was 102%; in the assay on COLO 205 colon it was 103%; in the assay with DU-145 prostate it was 95.4%; in the assay on K-562 leukemia it was 106%; in the assay with MDA-MB-231 breast it was 119%. Moreover, the growth with RXF 393 renal was 107%; with SF-268 CNS, 104%; in the assay with SF-295 CNS, 104%; in the assay with SF-539 CNS, 110%; with UACC-257 melanoma it was 101%; in the assay on M14 melanoma, 104%.

Take `O=C(Nc1ccccc1)C(CCCCN1C(=O)c2ccccc2C1=O)N1C(=O)c2ccccc2C1=O` (centres undefined): the growth in the assay with NCI-H23 lung was 107%; in the assay on NCI-H226 lung, 95.3%; with NCI-H322M lung, 98%; with HOP-62 NSCLC, 109%; in the assay with NCI-H460 lung, 109%; with NCI-H522 lung, 94.6%. The growth in the assay on A549/ATCC NSCLC was 97.8%; in the assay on 786-0 renal, 99.6%; in the assay with COLO 205 colon, 118%; with DU-145 prostate it was 95.4%; with K-562 leukemia it was 82.8%; with MDA-MB-231 breast it was 109%. Also, the growth in the assay with RXF 393 renal was 110%; in the assay with SF-268 CNS, 99.8%; with SF-295 CNS, 101%; in the assay with SF-539 CNS it was 111%; in the assay on UACC-257 melanoma, 106%; in the assay with M14 melanoma, 105%.

For `CC1=NN(c2cccc(S(N)(=O)=O)c2)C(=O)C1`, the growth in the assay with NCI-H23 lung was 87.8%; with NCI-H226 lung, 90.3%; in the assay with NCI-H322M lung, 96.9%; in the assay on HOP-62 NSCLC, 97.7%; with NCI-H460 lung, 103%; with NCI-H522 lung, 113%. For the same compound, the growth is 87.4% in the assay on A549/ATCC NSCLC; 100% in the assay with 786-0 renal; 100% in the assay with DU-145 prostate; 99.4% with K-562 leukemia; 89.9% in the assay on MALME-3M melanoma; 97.1% in the assay on MDA-MB-231 breast. The growth with SF-268 CNS is 91.6%; in the assay with SF-295 CNS, 87.8%; in the assay with SF-539 CNS, 91.5%; in the assay with UACC-257 melanoma it was 124%; in the assay with M14 melanoma it was 95.3%.

Take `COc1ccc(NC(=O)c2ccc(C(F)(F)F)nc2Nc2ccc(Cl)cc2C)cc1Cl`: the growth was 3.83% (active) with NCI-H23 lung; 26.7% in the assay on NCI-H226 lung; 45.8% in the assay with NCI-H322M lung; 32.4% in the assay on HOP-62 NSCLC; 7.62% (active) with NCI-H460 lung; 18.9% with NCI-H522 lung. In addition, the growth was 14.2% in the assay with A549/ATCC NSCLC; 17% in the assay with 786-0 renal; -14.5% (active) in the assay on COLO 205 colon; 9.29% (active) with DU-145 prostate; 16.4% in the assay on K-562 leukemia; 34.8% with MALME-3M melanoma. Also, the growth is 7.34% (active) with MDA-MB-231 breast; 42.5% in the assay on RXF 393 renal; 38.2% with SF-268 CNS; 3.72% (active) with SF-295 CNS; 50.3% with SF-539 CNS; 22% in the assay with UACC-257 melanoma. Also, the growth in the assay on M14 melanoma is 34.2%.

For `O=C(O)C1[S][Sb]([CH](C(=O)O)[CH](C(=O)O)[Sb]2[S]C(C(=O)O)C(C(=O)O)[S]2)[S]C1C(=O)O` (centres undefined), the growth in the assay on NCI-H23 lung was 104%; with NCI-H226 lung it was 105%; with NCI-H322M lung it was 95.8%; in the assay on HOP-62 NSCLC, 123%; with NCI-H460 lung, 84.6%; with NCI-H522 lung, 42.4%. For the same compound, the growth with A549/ATCC NSCLC was 89.2%; in the assay on 786-0 renal, 93.7%; in the assay with COLO 205 colon, 114%; in the assay on DU-145 prostate, 97.1%; in the assay on K-562 leukemia, 76%; in the assay on MALME-3M melanoma, 31.3%. Moreover, the growth is 88.2% with MDA-MB-231 breast; 103% in the assay on RXF 393 renal; 104% with SF-268 CNS; 76.3% in the assay on SF-539 CNS; 89.3% in the assay on UACC-257 melanoma; 74.5% in the assay on M14 melanoma.

Take `N#Cc1nc(-c2cccc(Br)c2)cc(-c2ccc(Nc3nc(N4CCCCC4)nc(N4CCCCC4)n3)cc2)c1N`: the growth in the assay with NCI-H23 lung is 13%; in the assay with NCI-H226 lung, -73.7% (active); in the assay on NCI-H322M lung, 63.1%; in the assay with HOP-62 NSCLC, 18.5%; in the assay on NCI-H460 lung, -21.8% (active); in the assay on NCI-H522 lung, -64.6% (active). Further, the growth is 21.9% with A549/ATCC NSCLC; 6.82% (active) with 786-0 renal; -57.7% (active) in the assay with COLO 205 colon; -39% (active) in the assay with DU-145 prostate; 4.51% (active) with K-562 leukemia; -80.9% (active) with MALME-3M melanoma. The growth in the assay with MDA-MB-231 breast was -67.4% (active); in the assay with RXF 393 renal, -70.9% (active); in the assay on SF-268 CNS, 5.03% (active); with SF-295 CNS, 82.8%; in the assay on SF-539 CNS, -75.9% (active); with UACC-257 melanoma, -35.8% (active). Besides, the growth in the assay with M14 melanoma is 2.1% (active).

`COc1cc(/C=C2\C(=O)Nc3ccc(N(C)C)cc32)cc(OC)c1OC`: the growth was 26.8% in the assay on NCI-H23 lung; 25.8% in the assay with NCI-H226 lung; 37.6% with NCI-H322M lung; 45.5% with HOP-62 NSCLC; 6.86% (active) with NCI-H460 lung; 23.8% in the assay on NCI-H522 lung. The growth was -3.78% (active) in the assay on A549/ATCC NSCLC; 28.4% in the assay on 786-0 renal; 28% in the assay on COLO 205 colon; 21.8% with K-562 leukemia; 37.2% in the assay with MALME-3M melanoma; 24.3% in the assay on MDA-MB-231 breast. For the same compound, the growth in the assay with RXF 393 renal is -45% (active); in the assay on SF-295 CNS it was 7.29% (active); with SF-539 CNS, 10.3%; with UACC-257 melanoma, -11% (active); in the assay with M14 melanoma it was -3.91% (active).

Regarding `O=C(NNC(=S)Nc1ccccc1)c1ccc(Nc2ncnc3c2cnn3-c2cccc(Br)c2)cc1`, the growth with NCI-H23 lung is 99.8%; in the assay with NCI-H226 lung it was 94.3%; in the assay with NCI-H322M lung it was 95.5%; in the assay on HOP-62 NSCLC, 88%; with NCI-H460 lung, 112%; in the assay on NCI-H522 lung, 88.6%. Moreover, the growth in the assay with A549/ATCC NSCLC was 112%; with 786-0 renal, 105%; in the assay with COLO 205 colon, 103%; in the assay on DU-145 prostate, 107%; with K-562 leukemia it was 112%; with MALME-3M melanoma, 101%. Besides, the growth is 110% with MDA-MB-231 breast; 99.6% in the assay with RXF 393 renal; 95.4% with SF-268 CNS; 98.5% in the assay with SF-539 CNS; 114% in the assay with UACC-257 melanoma; 100% in the assay with M14 melanoma.
